Measurements: PubChem BioAssay AID1347426 (Functional Genomics Laboratory (NCATS/FGL), 2020)
Out of some 31,000 sequences screened, about 1,400 (4.5%) were called active. The full list was thinned out, with actives kept by preference. Values without a mark were called inactive.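 The calls were made as follows: active = median seed-adjusted z-score above 1 or below -1; inactive = the rest.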

Assay: Novel Modifiers of Survival Motor Neuron (SMN) Protein: Gene Identification via Genome-wide siRNA Screen;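 also: luminescence tracks full-length SMN protein made from the SMN2 reporter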
Details: HEK293T SMN2-luciferase reporter, siRNA knockdown, 72 h; actives lie on both sides
How it was run: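 Steps: spot 1 pmol siRNA, add Lipofectamine RNAiMax in serum-free DMEM, seed HEK293T SMN2–luciferase reporter cells; incubate 72 h at 37 °C; add ONE-Glo; normalize luminescence to control siRNA, log10, MAD. Candidates: |MAD| > 1.0.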

Sequence | median seed-adjusted z-score
CUAUGGGUAUGACUACUUUTT against BPHL | -0.161
CAUUCUAUGGGAUACCCUATT against SYT4 | -0.354
CAGUGUCCCUAUGAAGGGATT against SRMS | -1.58 (active)
GGGUUGGUUUGGGCCUGAATT against SOX12 | 0.478
GCAUGGAUGCUUCUAGACATT against AKAP9 | -1.22 (active)
GGACGGAUCUCAAUCGAAATT against CPO | 0.0875
GCCUCACAGGUGCAUCAUATT against TSC2 | 1.11 (active)
CAAUGGAUCGGCUUCCUUATT against ADRA2B | 0.00853
CAGUGUGGCUGACAACUUATT against SERTAD1 | 0.376
ACGGCAAGGUGUUCGAUGUTT against PGRMC1 | 0.124
GGUAAAGUUUUACAGCAUUTT against MTCH2 | -0.168
CAAGCUUGUUAACAUCAAATT against NPVF | 0.588
GGGUACCGAGGAUCGCUUUTT against LAMA5 | 0.229
GCACAGACCUGGUGUGGAATT against NECAB2 | -0.286
CUCUGGUAGAAUCCAAUUATT against GIN1 | -0.0585
GAGAAUAUCUGGAACCAGUTT against BDKRB1 | 0.448
GCAGUACAGUGAAUGCCGATT against AKAP8 | -0.252
CGCUCACACUGGGUUCCAATT against SLC34A1 | 0.139
CCAUGCUCCAGUUAUCUUUTT against SLC10A6 | -0.803
CCAUCAUGAUGCUAGCUAUTT against AP3B2 | -2.45 (active)
CCGGAGAAGUUCAACAGCATT against DGKA | -1.36 (active)
UGAUCAACCUCAAGACGGATT against MED16 | -0.6

Sequence | median seed-adjusted z-score
GAAUCCUCAAUGUGGAUGATT against HPCA | 0.12
UGACGUAGGCAUAAACGGATT against PCDH11Y | 0.186
CAAAACAGACCGAAAGAAATT against DBX2 | 0.244
GGCUUUUAGCCUGAAGAAATT against PRDM5 | -0.463
CCAUAGUAGUGACUACCAUTT against GRIA3 | -0.358
GGUUCUUGGGUGAAGGACATT against CHGB | -1.29 (active)
GCUUCACCCUGGCUAGAAATT against ECHDC2 | -0.0827
CAUUCUGACCGUGAACAAUTT against CTRB1 | -0.214
CGACAAGUCUGACAGGGAUTT against PQBP1 | -1.12 (active)
CGUGCACAGAUAUUACGCATT against FIGNL1 | -0.408
GGACCUACACUUUUCUCUUTT against FAM53B | -0.00535
AGGAGUUCUUGGUCAUGAUTT against TNNC2 | -0.773
CCAACUACCUGAACGAUGATT against U2AF2 | 2.14 (active)
GUCUAUGAAUUGGACAAGATT against PGAM1 | -0.234
AACUGGGAAUUGAGAGGUATT against SOX12 | 0.478
GCAAGACCUUUGACUACAATT against SSRP1 | -0.31
CUCUCGUACUUUGAACCUATT against PANK3 | -0.185
GCACCUUUGUGACCUAUGATT against KIF9 | 0
CCGAAGAAGCAAUAUCGAATT against CRKRS | -1.16 (active)
GAAACACGUCAGUCCUAAUTT against LHX8 | 0
GAACUGUCCGAAUCUAAUUTT against CNTNAP1 | 0.176
GCAAGUGAAUAUGCGGAUATT against SNRPE | -2.77 (active)

Sequence | median seed-adjusted z-score
GGACAAAGACUGUCGCCUATT against DHX35 | -0.066
GAACUCAUCAAAAUGCACATT against KLF15 | -0.45
CUAUGUCGUUGAAAACCAUTT against KCNE1 | -0.347
GAAAGACAGAUCAAGAUUUTT against HOXB7 | -0.153
CGAUGCUUGUCAGUCCCAATT against NOTCH4 | -0.384
GGAAGUUGUUCAACGAGAUTT against MLPH | -1.2 (active)
GCUUCGAGGAGGGCAAGAATT against PRSS27 | 1.03 (active)
CAUGAACCCUUGGUAGAUATT against TBRG1 | -1.47 (active)
CAACAACUAUGACCCAGGATT against CHRNE | 0.349
GGGAAGGCAAUAAAACUUATT against TAAR9 | -1.07 (active)
CAGUGUUAGUGGAUUCAGATT against TMEM87B | -0.51
CACCAGGUCUGGAUAUUGATT against SF3A1 | -1.09 (active)
GACGUAACAUCAACAGAUATT against SV2B | -0.43
GCAUCAGCAUAAGUCCAUUTT against SIAH1 | 1.5 (active)
AGAUAACAGCAUGGAUUUATT against MMD | 0.193
GCAAUCUUGUUGUACACCATT against ZNF432 | -0.124
GCAAAGACCAUAAGAUUUATT against MYST1 | 0
GGAUAUGGUGAGAAUAGAATT against MTHFS | 0.166
GAGCAAUGCUGACUAUCAATT against CNOT7 | 0.716
GAGCGUACCAAGGAUCUAATT against HDLBP | -1.18 (active)
AGCUGAAAAUUGAGAACAATT against TBX4 | 0.968
GCACUACGGACCAUAGUUATT against NRF1 | 0.608

Sequence | median seed-adjusted z-score
CUAAGAGACUAAAUGCAAATT against SUCLG2 | -0.619
GGAUAGUAUGAAUGAUCAATT against SRP54 | 0.203
CACUUUAGAUGAUAUCAGATT against PPP3CA | 0.74
CCAUUAAGAAUGCUAAUAUTT against ABCB10 | -0.1
GCCUAUAACAUGCAAACUUTT against HOXC5 | 0.507
CAACGAUGGUGUACUACAATT against ABCC9 | 0.376
GGAUGCUCCAAGUCUGUCATT against GPR179 | -0.513
GUAUCCAUGUGCAUUUUAATT against NT5E | 0.199
GAAUUGGAGAGCACCAAUATT against POLR2B | -4.81 (active)
CCUCGAGGAGAUUAACAAATT against NPEPL1 | 1.12 (active)
CCAUAUCGAAUAAUAAUGATT against SCRT1 | -0.483
AGACAAAGAUUGAUAAACATT against SLC24A3 | 0.0177
GGCUAUACAGGGUAGACAATT against PXDNL | -0.186
ACAGUUCUCUAUGACCUCATT against PLA2G4E | 0.266
CCACGAUCGUUCACAAGGATT against KCTD4 | 0.649
CGAGAUCUCAAGUCUAACATT against ARAF | 0.535
GCCCAGUUGCUUAACGAAUTT against ACVR2A | -0.22
CAACAACCUUACACGAGUATT against LRIG2 | 0.386
CGUCAGCGGUUUAGCUGGATT against SLC25A10 | -0.571
GAUACGUUCUGCAAUGUUATT against EPYC | 0.00264
CACAACAUCUUGUAAGACUTT against GNG13 | -0.516
GACCUGGGCUUAGACAGUUTT against NDUFAB1 | -0.282

Sequence | median seed-adjusted z-score
CAGGGUCUAUGGUACCGUUTT against UBE3C | 0.0341
CCGAAUGAGUUUGAACAUATT against ZNF48 | -0.116
GCUUAUAUGGUGUACAUUUTT against ELOVL6 | 0.742
CCACUGAAUAUGUGCAGAATT against FBP2 | 0
GGAUCUUCCUUAUUACUCUTT against UBE4A | -0.285
CCACUUCAAGAAAACUUCATT against ZSCAN22 | 0.277
GAAUAAUGCUUAUGCUAGATT against CLIC6 | -0.00828
GGCAUUACCGUGUAUAACATT against CHST10 | 0.115
GGCACUAAGUUUGACCGGATT against AQR | -1.56 (active)
UCAACUGCCCAUACACUUATT against LOC647743 | -0.203
AGAGGAAGAUAGAUUUUCUTT against PFDN5 | 0.562
CCCAGUCAAUCAAAGGAAATT against CD3G | -0.0274
CAUCAUCUCUGGAACUCUUTT against ALAS2 | -0.142
CCACGCUCAUCAUCUCCAATT against SLC4A2 | -0.539
CCAGAAACGUACACCUGAUTT against COX7B | -1.16 (active)
GGCCGUGGAUCAUCACUAUTT against FLJ16165 | -0.404
CCUCUAACAUUGGUUCCAATT against XPNPEP1 | -1.5 (active)
GAGCAGAUCUUUUUAUGCATT against ZNF664 | 1.08 (active)
CCUCGGCUCCAGCAAAUCATT against CACNB1 | 0.225
GGCAACAACUGGAUCUGAATT against PIGZ | 0.74
